A selection: hits, their analogues and other compounds. The true share with any hit is near 21%.
ELG1 repair inh: qHTS screen for small molecules that inhibit ELG1-dependent DNA repair in human embryonic kidney (HEK293T) cells expressing luciferase-tagged ELG1 | 330,000 compounds, 2.3% hits | HEK293T ELG1-luciferase reporter, luminescence, 16 h; DNA damage induced by 5-fluorouridine | AID 504467, 2011 | Potency, µM (series often up to 46.1 µM), without a hit: top-dose activity change, negative = inhibition, actives largely listed as inhibitors; further: potency means the concentration at half of the fitted maximal effect; nearly all actives have a fitted effect of over 55% in size
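HEK293T cells expressing luciferase-tagged ELG1 (2,000/well) received 5-Fluorouridine plus compound or DMSO for 16 hr at 37 °C. Luciferase was read by ONE-Glo luminescence after 30 min at room temperature.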
Gal4-VP16 FLuc: VP16 counterscreen qHTS for inhibitors of ROR gamma transcriptional activity; Drosophila S2 Gal4-VP16 UAS-luciferase, luminescence, 20 h; Potency, µM (highest dose often 53.6 µM), without a hit: at the highest dose activity, negative = inhibition, hits mostly inhibitors; 310,000 compounds, 3.5% hits;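 further: Gal4-VP16 expression switched on by copper sulfate through the metallothionein promoter; potency means the concentration at half of the fitted maximal effect; nearly all actives have a fitted effect of over 50% in size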
RORg inh: qHTS for inhibitors of ROR gamma transcriptional activity | Potency, µM (doses to about 53.6 µM), without a hit: at the top dose activity change, negative = inhibition, usual class: inhibitors | AID 2551, 2010 | 310,000 compounds, 5.4% hits | Drosophila S2 Gal4-RORgamma UAS-luciferase reporter, 20 h; further: potency means the concentration at half of the fitted maximal effect; nearly all actives have a fitted effect of over 60% in size
Target sequence (P51450 whole entry, looked up, the tested form may be a part): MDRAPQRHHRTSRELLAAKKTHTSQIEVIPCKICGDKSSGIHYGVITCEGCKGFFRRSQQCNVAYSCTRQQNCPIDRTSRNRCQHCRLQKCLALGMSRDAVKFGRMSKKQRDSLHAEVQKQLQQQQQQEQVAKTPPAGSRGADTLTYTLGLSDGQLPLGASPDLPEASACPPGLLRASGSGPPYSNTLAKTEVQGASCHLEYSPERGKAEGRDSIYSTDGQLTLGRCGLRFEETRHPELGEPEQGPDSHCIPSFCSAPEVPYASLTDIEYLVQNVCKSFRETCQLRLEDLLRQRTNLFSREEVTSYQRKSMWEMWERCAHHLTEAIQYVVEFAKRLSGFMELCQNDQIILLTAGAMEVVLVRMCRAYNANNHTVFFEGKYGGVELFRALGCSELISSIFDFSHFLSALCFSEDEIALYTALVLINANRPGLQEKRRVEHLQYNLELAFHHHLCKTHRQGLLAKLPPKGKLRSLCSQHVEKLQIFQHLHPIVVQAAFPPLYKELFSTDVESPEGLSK
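Luminescence from a UAS-regulated Photinus luciferase reporter in stably transfected Drosophila Schneider cells is measured; decreased signal marks ROR gamma inhibition. Fusion expression is induced by 700 uM copper sulfate for 20 hr.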
TDP1 cell CPT: qHTS for Inhibitors of human tyrosyl-DNA phosphodiesterase 1 (TDP1): qHTS in cells in presence of CPT; Potency, µM (top dose mostly 46.2 µM), for the others: at the highest dose activity change, negative = growth inhibition, most hits filed as inhibitors; AID 686979, 2013; chicken DT40 Tdp1-/-;hTDP1 cells + 20 nM CPT, ATP luminescence, 48 h; 420,000 compounds, 12% hits; further: potency means the concentration at half of the fitted maximal effect; nearly all actives have a fitted effect of over 55% in size
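Chicken DT40 Tdp1-/- cells stably complemented with human TDP1 were seeded at 400 cells/well in medium containing 20 nM camptothecin, exposed to pin-transferred compounds, and grown at 37 °C for at least 48 hr. Viability was read as ATP luminescence.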
IL1B secr inh: qHTS for Inhibitors of Inflammasome Signaling: IL-1-beta AlphaLISA Primary Screen; THP-1 LPS/ATP IL-1B secretion, AlphaLISA, 16 h; stronger effect = lower value; activity change, % at 57.5 µM; 360,000 compounds, 4.7% hits; in the data active means activity change below about -50%; inconclusive means mostly about -30% to -49%
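THP-1 cells pretreated 1 hr with compounds (up to 57.5 uM final), then stimulated with LPS (250 ng/mL final) plus ATP (1.25 mM final); secreted IL-1B measured by AlphaLISA after 16 hr, decreased signal indicating inhibition.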
TDP1 cell noCPT: qHTS for Inhibitors of human tyrosyl-DNA phosphodiesterase 1 (TDP1): qHTS in cells in absence of CPT. Potency, µM (titrated, usually from 46.2 µM), without a hit: at the top dose activity change, negative = growth inhibition, hits mostly inhibitors. 420,000 compounds, 15% hits. DT40 Tdp1-/- hTDP1 cells, no CPT, ATP luminescence, 48 h. AID 686978, 2013; further: potency means the concentration at half of the fitted maximal effect; nearly all actives have a fitted effect of over 55% in size
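Growth kinetics read by CellTiter-Glo luminescence after ≥48 hr at 37 °C. Cells: DT40 Tdp1-/- stably carrying human TDP1, 400 per well, compound exposure in the absence of CPT (DMSO vehicle).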
The depositor's hits bear a star; ? = inconclusive; nt = not tested or not shown; [ ] = dose if it differs, or a comment. Unless noted, the call rests on the fitted dose curve; in most records, active means well fitted curve in the direction sought with a large enough effect; inconclusive means small, poorly fitted or top-dose-only effect, or another doubt; inactive means no such curve, though single readings can be large; an effect the other way counts as inactive or inconclusive. On the % scale 0 is the no-effect control and ±100 the full control effect.

SMILES	ELG1 repair inh	Gal4-VP16 FLuc	RORg inh	TDP1 cell CPT	IL1B secr inh	TDP1 cell noCPT
Cc1cc(OCC(=O)NCCc2nc3ccccc3[nH]2)cc(C)c1Cl	nt	nt	nt	12µM*	nt	12µM*
COc1ccccc1Cc1nc2ccccc2nc1SCC(=O)N1CCC(C)CC1	nt	nt	nt	16µM*	nt	9.2µM*
FC(F)(F)c1cccc(-n2cc(-c3ccccc3)[nH]c2=S)c1	17%	?	2.8µM*	?	-6	?
O=C(/C=C/c1ccc(F)cc1)c1cc(Br)ccc1O	?	28%	59%	-4%	-57*	-22%
COc1ccccc1C(=O)NC(CCSC)C(=O)N1CCC(Cc2ccccc2)CC1 (stereo not drawn)	?	nt	nt	15µM*	-60*	18µM*
COc1ccc(-n2c(C)cc(/C=C3\C(=N)N4N=C(CC(=O)N5CCOCC5)SC4=NC3=O)c2C)cc1	7%	0%	-5%	-3%	25	-21%
Cc1ccn2c(Nc3ccc4c(c3)OCCO4)c(-c3ccc(Cl)s3)nc2c1	nt	nt	nt	?	nt	-26%
CCCCn1nnnc1-c1nc2ccccc2[nH]c1=O	nt	nt	nt	-3%	-20	-33%
CN(Cc1ccc(Cl)cc1)C(=O)COC(=O)c1ccc(-c2ccc(O)cc2)cc1	4%	nt	nt	?	-1	7%
Cc1c(Cl)cccc1Nc1nc(NCCO)c2ccccc2n1	6%	nt	nt	?	-108*	?
CCN(C(=O)C1CCN(S(=O)(=O)c2ccc3c(c2)CCCN3C(C)=O)CC1)c1cccc(C)c1	nt	nt	nt	?	nt	23µM*
O=C(c1ccc2c(c1)N(Cc1ccccc1)C(=O)c1ccccc1S2(=O)=O)N1CCc2ccccc21	nt	nt	nt	4.1µM*	nt	3.3µM*
C[C@@]12C(=O)N(c3cccc(F)c3)C(=O)N1[C@@H]1c3ccccc3OC[C@@H]1[C@H]2c1ccccc1	?	nt	nt	?	-8	15µM*
Cc1ccc(C(=O)N2CCN(c3ccccc3)CC2)cc1NC(=O)c1nsc2ccccc12	nt	nt	nt	21µM*	nt	?
CCCNC(=O)CSc1nc2ccc(OCC)cc2s1	-13%	0%	15%	-3%	0	-11%
COc1cc(CCC(=O)NNC(=O)c2ccc(Cl)cc2)cc(OC)c1OC	20%	-4%	2%	7%	1	0%
CCOc1ccc(NC(=O)c2nn(C)c3c2CS(=O)(=O)c2ccccc2-3)cc1	nt	nt	nt	4%	nt	-9%
NC(=O)Cn1cc(C(=O)c2cccs2)c2ccccc21	?	8%	-12%	9%	18	3%
Cc1ccc(OCCCC(=O)N(C)CC(=O)Nc2ccccc2Cl)cc1	0%	nt	nt	-5%	-10	-20%
Cc1cc2nc(-c3cccc(Cl)c3)c(CC3CCCCC3)n2c(C)c1Br	nt	nt	nt	-27%	36	?
Cc1cc(=O)[nH]c2nc(N)ccc12	nt	nt	nt	2%	nt	10%
Cc1ccc(CN2C(=O)C[C@@H](NC(=O)OCC3c4ccccc4-c4ccccc43)C/C=C\C2c2ccc(C)cc2)cc1 (stereo partly drawn)	-18%	nt	nt	?	-65*	?
Cc1ccc(N(CC(C)C)S(=O)(=O)c2nnc(NC(=O)c3ccco3)s2)cc1	nt	nt	nt	?	nt	18µM*
CCCC(C)NCC(=O)Nc1ccccc1-c1ccccc1 (stereo not drawn)	-8%	-3%	9%	-29%	-2	-24%
COc1cc(CNCCO)cc(Cl)c1OCc1ccc(Cl)cc1Cl	2%	-8%	-2%	?	-83*	21µM*
SMILES	ELG1 repair inh	Gal4-VP16 FLuc	RORg inh	TDP1 cell CPT	IL1B secr inh	TDP1 cell noCPT
COc1ccc([C@H]2CC(=O)C[C@@H](CCn3cc(-c4nccn4C)nn3)O2)cc1	nt	nt	nt	5%	-4	-18%
CC(C)CCC(CCN1CCCC1)c1ccc2c(c1)OCO2 (stereo not drawn)	18%	2%	23%	?	-70*	?
Cc1cccc(C)c1-n1nnnc1C(c1ccnc2ccccc12)N1CCN(C/C=C/c2ccccc2)CC1 (stereo not drawn)	nt	nt	nt	9.2µM*	-17	8.2µM*
O=C(Nc1cccc(C(=O)Nc2cccc(Br)c2)c1)c1ccccc1	-25%	13%	?	23µM*	-1	?
COc1cc(/C=C(\C#N)c2nc3ccccc3[nH]2)ccc1OCc1ccccc1F	nt	nt	nt	?	nt	-27%
CC(C)CC(=O)Nc1ccc(C(=O)OCc2cc(=O)n3nc(C(C)C)sc3n2)cc1	nt	nt	nt	-29%	nt	-17%
O=C(NC1CCCCC1)c1ccc2c(c1)N(Cc1ccccc1)C(=O)c1ccccc1S2	nt	nt	nt	-13%	nt	-32%
CN(C)N1C(N)=C(C#N)C(c2ccc(Br)cc2)C2=C1CC(C)(C)CC2=O (stereo not drawn)	24%	-8%	-19%	-4%	9	1%
CC(=O)N1CCCc2cc(S(=O)(=O)N3CCC(C(=O)NCCC(C)C)CC3)ccc21	nt	nt	nt	9%	nt	-7%
CC(OC(=O)c1ccc(Cl)c([N+](=O)[O-])c1)C(=O)N1CCN(Cc2ccccc2)CC1 (stereo not drawn)	-6%	nt	nt	?	-96*	?
O=C(O)c1ccc(N2CCCCCC2)c(N2C(=O)c3ccccc3C2=O)c1	10%	1%	-27%	4%	12	4%
CC(C)(C)n1nnnc1C(c1cccs1)N1CCN(C/C=C/c2ccccc2)CC1 (stereo not drawn)	nt	nt	nt	?	-10	?
Nc1nc(=S)c2ncn(C3CCCCC3)c2[nH]1	nt	nt	nt	-11%	-4	-8%
CCOC(=O)N1CCN(S(=O)(=O)N2CCCC(C(=O)NCc3cc(Br)ccc3OC)C2)CC1 (stereo not drawn)	nt	nt	nt	18µM*	-12	13µM*
COc1cccc(C(C(=O)NC(C)(C)C)N(Cc2ccco2)C(=O)CCC(=O)Nc2cc(C)on2)c1OC (stereo not drawn)	6%	5%	36%	3%	-12	29µM*
COc1cc(N(C(=O)Cc2cccs2)C(C(=O)NC2CCCCC2)c2cccc(OC)c2OC)ccc1-n1cnnn1 (stereo not drawn)	28%	1%	15%[10 µM]	12µM*	-3	26µM*

Source: PubChem BioAssay
